An excerpt weighted towards active compounds, which were near 3.4% of everything screened.
ADAM10 inh – ADAM10 inhibition, QFRET primary screen | inhibition, % at 7 µM | AID 720582 | recombinant ADAM10, EDANS/DABCYL FRET peptide cleavage, 3 h | actives 0.62% (n = 370,000);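 active = inhibition above a per-campaign cutoff equal to the mean of compounds falling between control-based bounds plus 3 SD, cut at about 20% in these data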;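 also: 0% = DMSO wells while the 100% control is not disclosed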
PLCb3 inh – inhibitors of human phospholipase C beta3. Q01970. Purified PLC-beta3, fluorogenic substrate, fluorescence. inhibition, % at 12.2 µM. actives 0.18% (n = 370,000). AID 720704; in the data active = inhibition above about 11%;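 also: 0% = median of compound wells on plate and 100% = full blocker control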
PLCg1 inh – PLC-gamma1 (human) inhibition, primary screen; P19174; purified PLC-gamma1, fluorogenic substrate, fluorescence; inhibition, % at 12.2 µM; actives 0.84% (n = 370,000); AID 720700
Target sequence (P19174 whole entry, looked up): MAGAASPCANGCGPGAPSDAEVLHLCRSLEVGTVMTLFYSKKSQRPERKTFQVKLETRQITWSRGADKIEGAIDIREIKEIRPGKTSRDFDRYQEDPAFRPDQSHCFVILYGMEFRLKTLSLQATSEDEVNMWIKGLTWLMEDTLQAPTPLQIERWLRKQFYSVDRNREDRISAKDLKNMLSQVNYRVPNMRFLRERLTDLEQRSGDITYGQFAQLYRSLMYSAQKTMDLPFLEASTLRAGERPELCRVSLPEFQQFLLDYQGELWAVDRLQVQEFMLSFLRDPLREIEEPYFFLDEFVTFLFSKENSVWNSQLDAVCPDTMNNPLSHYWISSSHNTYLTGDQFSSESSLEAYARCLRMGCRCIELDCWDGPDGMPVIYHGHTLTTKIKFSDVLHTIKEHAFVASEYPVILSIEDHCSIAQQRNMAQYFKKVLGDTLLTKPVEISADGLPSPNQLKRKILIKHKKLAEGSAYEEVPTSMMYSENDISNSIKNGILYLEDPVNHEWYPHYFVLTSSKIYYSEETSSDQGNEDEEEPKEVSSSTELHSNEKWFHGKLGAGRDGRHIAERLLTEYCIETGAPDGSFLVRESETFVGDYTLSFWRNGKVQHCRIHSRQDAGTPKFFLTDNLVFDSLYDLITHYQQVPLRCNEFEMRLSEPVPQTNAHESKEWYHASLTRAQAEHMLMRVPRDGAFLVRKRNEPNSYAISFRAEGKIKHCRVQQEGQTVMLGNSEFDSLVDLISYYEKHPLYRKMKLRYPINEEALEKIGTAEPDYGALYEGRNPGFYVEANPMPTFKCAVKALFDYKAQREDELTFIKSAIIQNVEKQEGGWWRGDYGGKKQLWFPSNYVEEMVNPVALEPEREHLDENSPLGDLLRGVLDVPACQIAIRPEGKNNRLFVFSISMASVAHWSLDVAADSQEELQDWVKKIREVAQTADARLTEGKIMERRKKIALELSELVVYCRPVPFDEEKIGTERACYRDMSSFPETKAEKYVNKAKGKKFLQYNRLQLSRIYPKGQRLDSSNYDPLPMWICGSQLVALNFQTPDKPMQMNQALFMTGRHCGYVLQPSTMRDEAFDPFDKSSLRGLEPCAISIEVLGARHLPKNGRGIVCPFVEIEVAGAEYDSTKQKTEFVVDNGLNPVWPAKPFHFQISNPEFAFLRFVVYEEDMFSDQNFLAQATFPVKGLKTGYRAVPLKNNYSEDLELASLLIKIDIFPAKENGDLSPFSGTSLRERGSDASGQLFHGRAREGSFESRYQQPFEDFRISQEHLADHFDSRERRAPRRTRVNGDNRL
ADAM17 inh – inhibits human ADAM17; actives 0.83% (n = 370,000); P78536; inhibition, % at 6.95 µM; recombinant ADAM17, EDANS/DABCYL FRET peptide cleavage;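 active = inhibition above the mean of compounds lying between control limits plus 3 SD, set per campaign, cut at about 8.5% in these data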;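 also: 0% = DMSO-only wells as the low control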
HGIII-sPLA2 inh – Blocks human group III sPLA2 activity; Q9NZ20; inhibition, % at 12.2 µM; QFRET BODIPY PC-A2 liposome hydrolysis, fluorescence; AID 743126; actives 0.56% (n = 370,000);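 active = inhibition above mean plus 3 SD of compounds lying within the high and low control bounds, cut at about 19% in these data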;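 also: 0% = median of test compound wells and 100% = no enzyme DMSO wells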
KLK7 zymogen act – activators of human kallikrein-7 zymogen; P49862; purified proKLK7, EDANS-DABCYL substrate fluorescence; 100% is mature enzyme control, 0% vehicle; activation, % at 7 µM; actives 0.9% (n = 370,000);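 active = activation above the mean of all tested compounds plus 3 SD, computed per campaign excluding outliers beyond control limits, cut at about 13% in these data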
PLCgamma1 ctr – inhibits human PLC-gamma1 in PLC-beta3 counter-screen; shares compounds with PLCg1 inh; purified PLC-gamma1, fluorogenic substrate, fluorescence; inhibition, % at 12.3 µM; actives 3.1% (n = 3,300); AID 743258
PLCbeta3 conf – confirmation of human PLC-beta3 inhibitors; shares compounds with PLCg1 inh; purified PLC-beta3, fluorogenic substrate fluorescence; inhibition, % at 12.3 µM; actives 1% (n = 3,300); AID 743261; in the data active = inhibition above about 11%
Active calls of the source: *; . = not tested or not shown. Rule as the data show it, unless noted: active = inhibition above about 9.5%; inactive = the rest.

SMILES | ADAM10 inh | PLCb3 inh | PLCg1 inh | ADAM17 inh | HGIII-sPLA2 inh | KLK7 zymogen act | PLCgamma1 ctr | PLCbeta3 conf
O=C(COC(=O)C1(c2ccccc2)CC1)NNC(=O)c1ccccc1 | -22 | -2 | 3 | -7 | 1 | 0 | . | .
Cc1c(C#N)c(NC(=O)c2cccc(Cl)c2)n(Cc2ccccc2)c1C | 5 | 1 | 9.9* | 3 | -9 | 0 | 0 | 1
CC(=O)NCC(=O)OCN1C(=O)c2ccccc2C1=O | 9 | 6 | 10* | 2 | 12 | 0 | -5 | 0
C[C@@H]1CN([C@@H](C)CO)C(=O)c2cc(NS(=O)(=O)c3ccc(Cl)cc3)ccc2O[C@H]1CN(C)Cc1ccncc1 | 9 | -1 | 1 | -2 | -12 | 1 | . | .
O=c1c(Cl)c(NCC2CCCO2)cnn1C12CC3CC(CC(C3)C1)C2 (centres undefined) | 3 | -1 | 12* | -2 | 15 | -1 | -7 | -2
O=C1c2cccc(OCC(=O)N3CCCc4ccccc43)c2CCN1Cc1ccccc1 | 3 | 3 | 4 | 1 | -9 | 0 | . | .
CCOC(=O)C1=C(O)/C(=C/c2ccc(-c3ccccc3C(=O)O)o2)SC1=Nc1ccc(C)cc1 | -2 | -112 | -82 | -2 | 1 | 0 | . | .
Cc1ccc(C)c(OCC(O)CN2CCC(C)CC2)c1C (centres undefined) | -3 | 2 | 11* | 3 | 4 | 0 | -4 | -5
O=C(CSc1ccc(-c2ccco2)nn1)NCc1ccc(F)cc1 | -14 | -6 | -5 | -4 | -2 | 0 | . | .
CC(=O)N1CC(C)Oc2ccc(S(=O)(=O)Nc3ccc(Cl)cn3)cc21 (centres undefined) | 7 | -3 | 10* | -4 | 5 | -7 | -6 | -4
CS/C(N)=N/S(=O)(=O)c1ccc(NC(C)=O)cc1 | 1 | 1 | 1 | -2 | 1 | 0 | . | .
OCC[C@H]1C[C@H](O)[C@@H](O)[C@]2(OCCc3ccccc32)O1 | 1 | 4 | 5 | 7 | 1 | 0 | . | .
Cc1ccc2c(c1)N(CC(=O)N1CCCCC1)C(=O)CO2 | 5 | -5 | 0 | -3 | -2 | -1 | . | .
COC(=O)Nc1cc([N+](=O)[O-])ccc1OC | 3 | 4 | 10.0* | 3 | 8 | -1 | 0 | 5
CC(C)CNC(=O)C1CCN(Cc2ccc(OCc3ccccc3)cc2)CC1 | -15 | 1 | 12* | 0 | 7 | 0 | -7 | 2
COc1ccc([N+](=O)[O-])cc1NC(=O)CSCc1ccc(Br)cc1 | 13 | 5 | 11* | 6 | 3 | 0 | -3 | -2
CCCC[C@H]1COCCS(=O)(=O)N1Cc1cccc([N+](=O)[O-])c1 | -4 | 1 | 0 | -1 | 1 | 0 | . | .
O=C(CS(=O)c1cccc(C(F)(F)F)c1)Nc1ccc(Cl)cc1Cl (centres undefined) | 1 | 3 | 17* | 1 | -23 | -1 | 13* | 4
COc1ccc(NC(=O)COC(=O)CNC(=O)COc2ccccc2)cc1OC | -15 | -6 | 2 | -7 | 8 | 0 | . | .
CCN(c1ccccc1)S(=O)(=O)c1cccc(C(=O)NCCN2CCOCC2)c1 | -5 | -6 | 3 | 0 | -5 | 0 | . | .
Cc1nnc(N/N=C/c2ccccc2F)n1N | -3 | 1 | 12* | -1 | 13 | 0 | -4 | -1
Cc1occc1-c1nnc(SCC(=O)Nc2ccccc2)n1C | -10 | 15* | 5 | 3 | 5 | 0 | -5 | -1
Cc1ccc(S(=O)(=O)N2CCCC2C(=O)NC2CCCCC2)cc1 (centres undefined) | 4 | 9 | 12* | 4 | 12 | 0 | -3 | -5
CCCCn1c(-c2nonc2NC(=O)c2ccccc2Cl)nc2ccccc21 | 2 | -4 | 12* | 3 | -1 | 0 | -10 | -7
CCOC(=O)[C@]12CCCC=C1N(Cc1ccccc1)C(=O)[C@H](CC(=O)N1CCCC1)C2 | -7 | 2 | 0 | -2 | 5 | -1 | . | .
SMILES | ADAM10 inh | PLCb3 inh | PLCg1 inh | ADAM17 inh | HGIII-sPLA2 inh | KLK7 zymogen act | PLCgamma1 ctr | PLCbeta3 conf
O=C(c1ccccc1)c1ccc(OCCO)cc1 | -3 | 0 | 0 | 0 | 0 | 0 | . | .
COc1ccc(S(=O)(=O)N(C)C)cc1NC(=O)[C@H](Cc1ccccc1)N1C(=O)c2ccccc2C1=O | 13 | 5 | 9.8* | 3 | -13 | 0 | 1 | 4
CCOC(=O)C1CCN(C(=O)CN(c2ccc3c(c2)OCCO3)S(=O)(=O)c2ccccc2)CC1 | -4 | -4 | -2 | -3 | -2 | 0 | . | .
C=CC[C@@H](CC(=O)N[C@H](CO)Cc1ccccc1)C(=O)N[C@@H](COC(=O)[C@H](CC=C)CC(=O)OC(C)(C)C)Cc1ccccc1 | 14 | 4 | 9.5* | 6 | -42 | 0 | -7 | 1
COc1ccc(Nc2cc(C)c3cc([N+](=O)[O-])ccc3n2)cc1 | 16 | -21 | -7 | 5 | 4 | 1 | . | .
COc1ccc(-c2nnc(SCC(=O)Nc3cccc4ccccc34)n2Cc2ccco2)cc1 | 3 | 0 | 3 | 2 | -8 | -1 | . | .
N=c1sccn1CC(=O)NC(=O)NC1CCCC1 | 0 | 4 | 17* | 0 | 10 | 0 | 3 | 4
Cc1cccc(C)c1N(CC(=O)NC1CCCCC1)C(=O)c1csnn1 | -12 | -1 | 16* | 5 | 10 | -1 | -5 | 1
Cc1ccc(Oc2ccc(/C=N/O)cn2)cc1 | 2 | 1 | 14* | -3 | 5 | 0 | -2 | 2
COc1ccc(S(=O)(=O)N(CCc2ccccc2)CC(=O)NC(C)C)cc1 | -6 | 2 | 11* | -2 | 4 | 0 | -5 | 1
CC(C)c1ccc(C2NC(=O)c3ccccc3O2)cc1 (centres undefined) | -22 | -9 | -3 | -10 | 0 | -1 | . | .
COCC(O)CSc1c([N+](=O)[O-])nc(C)n1Cc1ccc(OC)c([N+](=O)[O-])c1 (centres undefined) | 5 | 2 | 10* | 3 | 7 | 0 | 7 | 5
Cc1noc(C)c1S(=O)(=O)N(CC(=O)NC1CCCC1)c1ccc(C(C)C)cc1 | -6 | -4 | -2 | 1 | 6 | -1 | . | .
C=CCN=C1NC(c2ccccc2)C(C(=O)OC)=C(C)N1Cc1cccc(C(F)(F)F)c1 (centres undefined) | -9 | -1 | -1 | -6 | 3 | 0 | . | .

Assay outcomes deposited in PubChem by The Scripps Research Institute Molecular Screening Center.
